The list is not random: actives were taken first. Their share in the collection is about 8.1%.
ClpP mod = qHTS Assay for Activators of ClpP. purified B. subtilis ClpP, FRET peptide cleavage, 20 min. ATP-dependent Clp protease proteolytic subunit (Bacillus subtilis (strain 168)), P80244. 340,000 compounds, 1.9% hits. Potency, µM (top dose mostly 57.5 µM), for the others: at the top dose activity change, negative = active; active means well fitted falling curve with a large enough effect; inconclusive means small, poorly fitted or top-dose-only effect; inactive means no such curve, though single readings can be large or run the other way; further: the source files actives as falling curves though it sought activators and does not explain the sign; nearly all actives have a fitted effect of over 65% in size
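FRET quenching reversal measured ClpP activation: 10 microg/mL B. subtilis ClpP at pH 8 with the FRET-FV decapeptide, read at 430 nm after 320 nm excitation. The 20-min minus 0-min signal was scaled between DMSO/no-enzyme wells and ADEP (5.8 microM final).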
RORgamma inh = ROR gamma (mouse) transcription inhibition. 310,000 compounds, 5.4% hits. Drosophila S2 Gal4-RORgamma UAS-luciferase reporter, 20 h. Potency, µM (titrated, usually from 53.6 µM), inactives show at the highest dose activity change, negative = inhibition, actives largely listed as inhibitors. P51450; further: on the % scale 0 is the no-effect control and ±100 the full control effect; nearly all actives have a fitted effect of over 60% in size
Target sequence (P51450 whole entry, looked up, the tested form may be a part): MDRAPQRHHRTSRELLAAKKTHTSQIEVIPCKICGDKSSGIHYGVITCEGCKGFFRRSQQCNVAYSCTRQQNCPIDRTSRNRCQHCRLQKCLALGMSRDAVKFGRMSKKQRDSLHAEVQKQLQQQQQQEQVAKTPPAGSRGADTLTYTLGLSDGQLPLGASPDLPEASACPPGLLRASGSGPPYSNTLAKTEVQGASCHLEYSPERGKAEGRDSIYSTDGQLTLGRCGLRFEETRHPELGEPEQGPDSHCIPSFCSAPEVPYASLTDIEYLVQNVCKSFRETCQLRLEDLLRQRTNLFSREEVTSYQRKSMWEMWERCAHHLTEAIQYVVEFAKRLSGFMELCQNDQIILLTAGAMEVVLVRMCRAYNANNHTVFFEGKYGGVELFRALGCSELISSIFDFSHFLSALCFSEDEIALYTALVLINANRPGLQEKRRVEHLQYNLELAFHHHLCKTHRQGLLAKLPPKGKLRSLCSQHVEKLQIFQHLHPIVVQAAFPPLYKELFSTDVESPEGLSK
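Schneider cells (Drosophila), stable Gal4 DBD–ROR gamma + UAS-luc; 1 hr cmpd preincubation; Cu2+ induction 700 uM final; 20 hr ambient; luminescence.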
Gal4-VP16 FLuc = Gal4-VP16 reporter inhibition counter-screen; Drosophila S2 Gal4-VP16 UAS-luciferase, luminescence, 20 h; Potency, µM (top dose mostly 53.6 µM), without a hit: at the top dose activity, negative = inhibition, actives largely listed as inhibitors; 310,000 compounds, 3.5% hits; AID 2546;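 further: Gal4-VP16 expression switched on by copper sulfate through the metallothionein promoter; on the % scale 0 is the no-effect control and ±100 the full control effect; nearly all actives have a fitted effect of over 50% in size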
Sfp inh = inhibitors of Bacillus subtilis Sfp phosphopantetheinyl transferase. Q9F4F7. Biochemical Sfp PPTase activity, qHTS. Potency, µM, without a hit: largest response in the series, negative = inhibition, most hits filed as inhibitors. 310,000 compounds, 3.5% hits. AID 1490;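 further: the enzyme is Sfp with the accession as filed and its product quenches rhodamine fluorescence; 0% = enzyme reaction without inhibitor and -100% = no enzyme wells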
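Buffer: 50 mM Hepes-Na pH 7.6, 10 mM MgCl2, 0.01% Nonidet P-40, 0.01% BSA. Enzyme 15 nM, pre-exposed to compound 15 min; substrates then added and fluorescence change tracked over 30 min.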
PINK1 modulator = PINK1 expression modulation; PINK1 immunofluorescence, high-content cytometry, 24 h; AID 624263; Potency, µM (top dose mostly 76.6 µM), without a hit: at the top dose activation (PINK1 increase), usual class: activators; 410,000 compounds, 0.2% hits; active means well fitted activation curve with a large enough effect; inconclusive means small, poorly fitted or top-dose-only effect; cell line not stated here; further: % of control where 0% means no effect; nearly all actives have a fitted effect of over 65% in size
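A stable cell line was treated with compounds at 5 concentrations for 24 hours, with CCCP as control. PINK1 levels and mitochondrial localization were measured by immunofluorescence with mitochondrial, cell and nuclear markers after fixation, read by laser-scanning cytometry.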
Epigenetic derep = derepresses silenced GFP reporter in murine cells; murine LDR cells, GFP reporter derepression, 30 h; Potency, µM (series often up to 53.9 µM), for inactives: top-dose GFP activation, hits mostly activators; 280,000 compounds, 0.2% hits; further: % of control where 0% means no effect; nearly all actives have a fitted effect of over 60% in size
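Murine LDR cells bearing a silenced CMV-driven GFP reporter were exposed to compound for 30 h at 37 C. After PBS washes, GFP-positive cells (20-120 um objects) counted by laser-scanning microplate cytometry.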
Numbers without * were called inactive; ? = inconclusive; / = not tested or not shown; ! = a repeat was not active; [ ] = another dose, or the depositor's remark. Unless noted, the call rests on the fitted dose curve; in most records, active means well fitted curve in the direction sought with a large enough effect; inconclusive means small, poorly fitted or top-dose-only effect, or another doubt; inactive means no such curve, though single readings can be large; an effect the other way counts as inactive or inconclusive. Potency means the concentration at half of the fitted maximal effect.

SMILES | ClpP mod | RORgamma inh | Gal4-VP16 FLuc | Sfp inh | PINK1 modulator | Epigenetic derep
Fc1ccc(CSc2ccc(-c3ccco3)nn2)cc1 | -11% | 20% | ? | 50µM* | ? | 0%
COc1ccccc1C(=O)N[C@@H]1c2ccccc2C2(CCN(Cc3ccc4c(c3)OCO4)CC2)[C@H]1O | / | / | / | / | 0% | /
CCOC(=O)c1oc2ccc(OC)cc2c1NC(=O)CN1CCN(C)CC1 | 16µM* | 6% | -6% | -2% | -2% | 1%
COc1cccc(CNC(=O)CN(c2ccc(C(C)C)cc2)S(=O)(=O)c2c(C)n[nH]c2C)c1 | 0% | / | / | / | 1% | 2%
Cc1cc(C)nc(SCC(=O)NC2=NN=C(c3ccc(Br)cc3)CS2)n1 | -4% | ? | -96% | 40µM* | ? | ?
COCCCNC(=O)c1c(NC(=O)c2cc(=O)c3ccccc3o2)sc2c1CCCC2 | 0% | / | / | / | 0% | -2%
O=[N+]([O-])c1ccc2sc(SCc3nc4ccccn4c3Br)nc2c1 | / | -13% | 22% | 6% | / | -1%
CCCCn1cnc2c([nH]c3ccccc32)c1=O | ? | 25% | -4% | -3% | 0% | 1%
Cc1cccc(C(=O)Oc2ccc(/C=N/NC(=O)c3ccccc3O)cc2)c1 | -26% | 3.5µM* | 3.5µM* | -7% | 14% | -1%
FC(F)(F)c1cc(-c2ccco2)nc(NCc2cccnc2)n1 | -3% | 23% | 14% | -16% | 2% | -2%
N#C/C(=C\c1ccc(N2CCOCC2)o1)C(=O)Nc1ccc(O)cc1 | / | -41% | -29% | 0% | ? | ?
O=C(CCCn1c(=O)c2cccn2c2cccnc21)Nc1ccccc1Br | -26% | / | / | / | 1% | ?
Cc1cccn2c(=O)c3cc(C#N)c(=N)n(CCN4CCOCC4)c3nc12 | 16µM* | -10% | 7% | 6% | -1% | -5%
Cc1cccc(N2C(=O)CS(=O)(=O)C23C(=O)N(C)c2ccccc23)c1 (stereo unspecified) | -1% | / | / | / | -5% | -1%
O=C(Nc1ccccc1)C1=C(c2ccccc2)S(=O)(=O)CCS1(=O)=O | / | 0.89µM* | 2.2µM* | 13µM* | 1% | -3%
O=[N+]([O-])c1cccc(C(=Nc2ccccc2)NO)c1 | 2% | 17% | 0% | 5% | 2% | 4%
COc1ccc2c(c1)c1c(c(=O)n(-c3cccc(C)c3)c(=O)n1CC(=O)N1CCCC1)n2C | 4% | / | / | / | 0% | -2%
COc1cc(CN2c3ccc(Br)cc3C(=O)CS2(=O)=O)cc(OC)c1 | 1% | / | / | / | / | /
Cc1ccc(-c2[nH]c(-c3ccccc3)nc2SCC(=O)NCC2CCCO2)cc1 (stereo unspecified) | 28µM*! | 0% | ? | ? | -2% | 1%
C/C(CCc1ccc2c(c1)OCO2)=N\NC(=O)c1ccc(C)cc1C | / | 1% | -2% | 12% | -1% | -1%
CN(C)CC(C)(O)c1ccc2c(c1)CN(Cc1cccn1-c1cccnc1)CCO2 (stereo unspecified) | / | / | / | / | -1% | /
COc1cc2c(-c3ccc(O)cc3)nc3c(c(C)nn3-c3ccccc3)c2cc1OC | 8.9µM* | 8%[10 µM] | ? | ? | -2% | 0%
COc1cc(CN(C(=O)COc2ccc(Cl)cc2)c2ccccn2)cc(OC)c1OC | -2% | / | / | / | 0% | 0%
C=CCOc1ccc(CNn2cn[nH]c2=S)cc1 | -2% | 13µM* | ? | -7% | ? | 2%
CCCCOC(=O)c1ccc(NS(=O)(=O)c2c(C)nc3scc(C)n3c2=O)cc1 | -5% | / | / | / | 3% | -1%
CC1=C(c2ccc(C(C)C)cc2)S(=O)(=O)N=C1N1CCC(C(=O)NCc2ccc(C)o2)CC1 | 0% | / | / | / | 3% | 4%
COc1cc(OC)c(NC(=S)Nc2cc(Cl)cc(Cl)c2)cc1Cl | 0% | 13µM* | ? | -22% | ? | 0%
COc1ccc(Cl)cc1NC(=S)Nc1ccc(Cl)cn1 | 2% | 1.3µM* | ? | 7% | -2% | 0%
COc1ccc(OC)c(NC(=S)N2CCN(c3ccccn3)CC2)c1 | -8% | -18% | 5% | -9% | 0% | 0%
